# Data as given in PubChem BioAssay.
# Active and inactive are the calls of the source.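 Rule for the calls: active = inhibition above the hit cutoff set in the earlier primary screen (cut at about 27% in these data); inactive = the rest.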
# Target: Protein phosphatase methylesterase 1 (Homo sapiens) (UniProt Q9Y570)
# Test: PME-1 inhibitor activity retest, confirmation, biochemical, fluorescence polarization, FP-Rh probe, triplicate (AID 2171);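 note: 0% = enzyme with DMSO and 100% = wells lacking PME-1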
# Settings: recombinant PME-1, FP-Rh probe fluorescence polarization; at 5.9 µM; active compounds read high
# Sequence of Protein phosphatase methylesterase 1 (Homo sapiens) (Q9Y570 whole entry, looked up): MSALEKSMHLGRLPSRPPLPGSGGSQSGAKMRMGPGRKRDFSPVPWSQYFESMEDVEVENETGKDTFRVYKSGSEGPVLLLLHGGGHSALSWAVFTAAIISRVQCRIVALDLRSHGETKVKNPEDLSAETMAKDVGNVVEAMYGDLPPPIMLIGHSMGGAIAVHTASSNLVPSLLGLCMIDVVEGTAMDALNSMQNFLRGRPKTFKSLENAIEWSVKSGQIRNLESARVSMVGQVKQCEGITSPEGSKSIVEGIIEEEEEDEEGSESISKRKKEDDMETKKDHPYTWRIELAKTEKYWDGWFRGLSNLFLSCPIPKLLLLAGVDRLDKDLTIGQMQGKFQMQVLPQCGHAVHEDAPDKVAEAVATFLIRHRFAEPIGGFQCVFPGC
row,Compound,inhibition
1,Cc1ccc(S(=O)(=O)/N=C2/C=C(Sc3ncn[nH]3)C(=O)c3ccccc32)c(C)c1,49.6% (active)
2,O=C(COC(=O)c1ccccc1Br)Nc1cc(S(=O)(=O)N2CCOCC2)ccc1N1CCCC1,52.1% (active)
3,Cn1c(=O)c(Nc2ccc(O)cc2)c2c3c(cccc31)C(=O)c1ccccc1-2,36% (active)
4,COc1ccc(C2CC(c3ccc(OC)c(OC)c3)=NN2S(C)(=O)=O)cc1 (stereo not given),22.9% (inactive)
5,Oc1[nH]c2ccccc2c1N=Nc1nc2ccccc2s1,14.1% (inactive)
6,CCC(CNc1cc(OC)cc2cccnc12)NC1CCCCC1 (stereo not given),9.75% (inactive)
7,O=S(=O)(c1cccs1)N1CN(Cc2ccco2)c2nc3ccccc3nc21,13.4% (inactive)
8,c1ccc(-c2ccc(C3CCCN3)cc2)cc1 (stereo not given),0.67% (inactive)
9,CC(C)(C)n1nnnc1C(c1cccs1)N(Cc1cccnc1)Cc1ccco1 (stereo not given),15.8% (inactive)
10,Cn1c(=N)n(CC(=O)c2ccc(Br)cc2)c2ccccc21,13.3% (inactive)
11,Cc1ccc(S(=O)(=O)Oc2cccc(/C=N/Nc3ccc(C(=O)O)cc3)c2)cc1,94% (active)
12,Cc1c2cc(O)c(=O)cc-2oc2cc(O)c(O)cc12,143% (active)
13,COc1ccc(O)c(-c2cc(-c3cccc(Br)c3)n[nH]2)c1,23.7% (inactive)
14,CS(=O)(=O)N1N=C(c2ccccc2)CC1c1ccc2c(c1)OCO2 (stereo not given),-54.8% (inactive)
15,CC(C)N=c1cc2n(-c3ccc(Cl)cc3)c3ccccc3nc-2cc1Nc1ccc(Cl)cc1,17.7% (inactive)
16,COc1cc2[nH]c3c(N4CCN(c5ccc(Cl)cc5)CC4)ncnc3c2cc1OC,74.9% (active)
17,CCc1ccc(-c2cc(C(=O)N/N=C/c3c[nH]c4ccccc34)[nH]n2)cc1,12% (inactive)
18,Cc1c(O)ccc(/C=N/Nc2nc(-c3cccnc3)nc3ccccc23)c1O,48.8% (active)
19,CC1(OC(=O)c2cnc3ccccc3n2)C(=O)C=C2C=C(C3CC3)OC=C2C1=O (stereo not given),23.9% (inactive)
20,Cn1c(=O)c(C#N)c(-c2ccc(F)cc2)c2cc(C(=O)c3cc(Cl)cc(Cl)c3O)cnc21,59.1% (active)

row,Compound,inhibition
1,CCCN(CCC)CCCNC(=O)c1cn(CC)c2ccc(S(=O)(=O)N(C)C3CCCCC3)cc2c1=O,50.9% (active)
2,Cc1ccc(-c2c(C(=O)N/N=C/c3c[nH]c4ccccc34)nnn2-c2nonc2N)cc1,21.9% (inactive)
3,COc1cc2c(C#N)c(N3CCN(c4ccccc4OC)CC3)nc(N)c2c(N)n1,78% (active)
4,C/C(=N/Nc1ccnc2cc(Cl)ccc12)c1ccc(N)cc1,26% (inactive)
5,CCOc1ccc(NC(=S)NNc2ccnc3cc(Cl)ccc23)cc1,28.3% (active)
6,COc1ccccc1N1CCN(C(=O)C2CCN(S(=O)(=O)c3ccc(C)cc3)CC2)CC1,15.3% (inactive)
7,COc1ccc2[nH]c(O)c(N=NC(=O)c3ccc(NS(=O)(=O)c4cccs4)cc3)c2c1,19.4% (inactive)
8,COc1ccc(-c2oc(NC(=O)CCl)c(C#N)c2-c2ccc(OC)cc2)cc1,22.7% (inactive)
9,CC(C)=CCc1cc(-c2oc3cc(O)cc(O)c3c(=O)c2O)ccc1O,36.8% (active)
10,CC1=NN(c2ccccc2)C(=O)/C1=C/c1c(O)n(-c2ccc(F)cc2)[nH]c1=O,52.1% (active)
11,CCOC(=O)c1ccc(Nc2nc(N)c3cc(OC)c(OC)cc3n2)cc1,27.9% (active)
12,C=CCN=c1scc(-c2ccco2)n1/N=C/c1ccc(O)c(O)c1O,-17.6% (inactive)
13,COc1ccc(/C=N\NC(=O)c2cc(O)c(O)c(O)c2)cc1COc1ccc(C(=O)OCC(C)C)cc1,-24.1% (inactive)
14,Nc1c(C(=O)Nc2ccc(Br)cc2)sc2nc(-c3ccco3)ccc12,34.4% (active)
15,Oc1c(Br)cc(Br)cc1CNc1cnc2ccccc2c1,34.8% (active)
16,Cc1cc(C)c(NC(=O)COC(=O)c2cccc3c2C(=O)c2ccccc2C3=O)c(C)c1,42.1% (active)
17,O=C(NNc1c2ccccc2nc2ccccc12)c1ccccc1O,65.5% (active)
18,O=C(N/N=C/c1cc(Cl)c(O)c(Cl)c1)c1cc2c(ccc3ccccc32)o1,38.5% (active)
19,S=C(NCc1ccccc1)NCc1cccc(CNC(=S)NCc2ccccc2)c1,3.07% (inactive)
20,Cc1ccsc1C=Nc1ccc(O)cc1,3.81% (inactive)
